High-throughput results (PubChem)
Compounds with a hit are over-represented: about 6.1% of the library has one in this group of screens.
D3 antag = blocks the human D3 dopamine receptor. P35462. D3R cells, DiscoveRx beta-arrestin luminescence, antagonist mode; active compounds read low. 360,000 tested, 2.5% active. max response, negative = inhibition, %; in the data active = max response below about -50%
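Cells expressing the human receptor were seeded at 1500 cells/well, incubated overnight at 37 degrees C in 5% CO2, then exposed to library compounds with dopamine controls for 90 minutes at 37 degrees C before luminescent detection.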
D3 ag = activates the human D3 dopamine receptor; 410,000 tested, 0.58% active; AID 652048; D3R DiscoveRx beta-arrestin cells, luminescence, 90 min; max activation, %; in the data active = max activation above about 30%
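Agonist mode: compounds and dopamine controls were applied to plated cells for 90 min at 37 degrees C after an overnight attachment at 1500 cells/well. Luminescent read-out followed 30 - 60 minutes at room temperature with DiscoveRx detection reagent.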
D1 antagonist = blocks dopamine activation of the human D1 receptor. P21728. HEK293 TREx D1 cells, calcium flux, dopamine EC80; active compounds read low. activity change, negative = inhibition, % at 10 µM. 360,000 tested, 3.2% active. AID 504652; in the data active = activity change below about -30%
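Using tetracycline-induced force-coupled D1 Hek293 cells and a calcium dye, signals were followed for 180 s after compound, then for 180 s after EC80 dopamine, to detect inhibitors.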
ERG Ets-DNA blk = ERG Ets/DNA interaction inhibition | fluorescence polarization, His-ERG Ets domain / labelled DNA | 370,000 tested, 0.028% active | P11308 | Potency, µM (titrated, usually from 76.9 µM), hits mostly inhibitors | AID 624246; active = well fitted inhibition curve with a large enough effect in the polarisation, with a control signal flat; the % refers to the polarisation;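 note: polarization taken with two DNA probes labelled with fluorescein and Texas red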
Target sequence (P11308 whole entry, looked up, the tested form may be a part): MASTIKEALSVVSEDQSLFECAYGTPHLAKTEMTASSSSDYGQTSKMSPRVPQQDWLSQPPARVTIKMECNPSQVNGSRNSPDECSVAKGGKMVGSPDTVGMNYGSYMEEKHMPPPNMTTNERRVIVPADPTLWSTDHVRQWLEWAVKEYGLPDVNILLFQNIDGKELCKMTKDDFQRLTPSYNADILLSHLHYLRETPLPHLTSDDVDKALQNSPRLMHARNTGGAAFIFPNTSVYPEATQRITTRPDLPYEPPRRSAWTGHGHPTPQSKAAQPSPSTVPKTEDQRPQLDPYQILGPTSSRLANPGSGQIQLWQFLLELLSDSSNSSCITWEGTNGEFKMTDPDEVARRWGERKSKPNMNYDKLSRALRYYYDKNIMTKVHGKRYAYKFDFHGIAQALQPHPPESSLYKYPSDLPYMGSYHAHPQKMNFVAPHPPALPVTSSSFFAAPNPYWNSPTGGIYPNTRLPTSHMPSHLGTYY
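His-tagged ERG Ets domain (1 uM in the protein solution; 300mM KCl, 50mM Tris-HCl, 1mM EDTA, 1mM DTT, pH 7.5) received compound, then a probe mix of 5 nM fluorescein-DNA and 100nM Texas-615-DNA. Fluorescence polarization was read for both dyes.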
D1 potentiator = potentiators of human D1 dopamine receptor; P21728; HEK293 TREx D1 cells, calcium flux, dopamine EC20 potentiation; potentiation, % at 10 µM; 360,000 tested, 0.036% active; in the data active = potentiation above about 30%
D1 ag = human D1 receptor agonism; P21728; HEK293 T-REx D1 cells, calcium flux, agonist mode; activation, % at 2 µM; 360,000 tested, 1% active; AID 504660; in the data active = activation above about 30%
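Agonism was scored from calcium flux recorded over 180 s (1 read/s) after pintool compound addition, following a 10-cycle baseline. Cells were inducible force-coupled HEK293 TREx D1, plated overnight at 30 C and loaded with no-wash calcium dye.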
Numbers stand for hits.

For CCO/C=C1\SC(=S)N(c2ccc(Cl)cc2)C1=O the results were D3 antag inconclusive, D3 ag inactive, D1 antagonist inactive, ERG Ets-DNA blk inactive, D1 potentiator inactive and D1 ag inactive.
For CC1(C)CC(=O)C=C(c2ccc(OC(F)(F)F)cc2)C1 the results were D3 antag inactive, D3 ag inactive, ERG Ets-DNA blk inactive, D1 potentiator inactive and D1 ag inactive.
O=S(=O)(Nc1ccc(S(=O)(=O)Nc2ccccc2)cc1)c1ccccc1 was read as D3 antag inactive, D3 ag inactive, D1 antagonist inactive, ERG Ets-DNA blk inactive, D1 potentiator inactive and D1 ag inactive.
Screening CCN1C(=O)c2ccccc2Sc2ccc(C(=O)NCCC(C)C)cc21 returned D3 antag inactive, D3 ag inactive, D1 antagonist inactive, ERG Ets-DNA blk inactive, D1 potentiator inactive and D1 ag inactive.
COc1cccc(N2CCN(C3C(=O)c4ccccc4N3C(C)=O)CC2)c1 (stereo not drawn) was read as D3 ag inactive, D1 antagonist inactive, ERG Ets-DNA blk inactive, D1 potentiator inactive and D1 ag inactive.
For COc1cc(/C=N/N2CCCCC2)cc([N+](=O)[O-])c1O the results were D3 antag -65, D3 ag inactive, D1 antagonist inactive, ERG Ets-DNA blk inactive, D1 potentiator inactive and D1 ag inactive.
CN(C)CCCNc1nc(N)c([N+](=O)[O-])c(NCCO)n1 was read as D3 antag inactive, D3 ag inactive, D1 antagonist inactive, ERG Ets-DNA blk inactive, D1 potentiator inactive and D1 ag inactive.
`Cc1cc(C(=O)Nc2cnc3ccccc3c2)ccc1[N+](=O)[O-]` gave D3 antag inactive, D3 ag inactive, D1 antagonist -60, ERG Ets-DNA blk inactive, D1 potentiator inactive and D1 ag inactive.
For Cc1cccc2sc(N(Cc3cccnc3)C(=O)CCc3ccccc3)nc12 the results were D3 ag inactive, ERG Ets-DNA blk inactive, D1 potentiator inactive and D1 ag 56.
O=C(COc1ccccc1Cl)Nc1nc2c(s1)CCCC2 was read as D3 ag inactive, D1 antagonist inactive, ERG Ets-DNA blk inactive, D1 potentiator inactive and D1 ag inactive.
Screening CCC1CCCCN1CCCNC(=O)c1cc2c(Cl)nc3ccc(C)cc3c2s1 (stereo not drawn) returned D3 ag inactive, D1 antagonist inactive, ERG Ets-DNA blk inactive, D1 potentiator inactive and D1 ag inactive.
`CC(=O)c1ccc(NC(=O)/C=C/c2ccc(C)o2)cc1` gave D3 ag inactive, D1 antagonist inactive, ERG Ets-DNA blk inactive, D1 potentiator inactive and D1 ag inactive.
Screening CCOc1ccc(OCCOCCN2CCCC2)cc1 returned D3 antag inactive, D3 ag inactive, D1 antagonist inactive, ERG Ets-DNA blk inactive, D1 potentiator inactive and D1 ag inactive.
Screening Cc1cc(C)cc(OCC(=O)OCC(=O)c2cc(C)n(C3CC3)c2C)c1 returned D3 antag inactive, D3 ag inactive, D1 antagonist -30.1, ERG Ets-DNA blk inactive, D1 potentiator inactive and D1 ag inactive.
CCc1ccc(NS(=O)(=O)c2[nH]ncc2C(=O)OC)cc1 was read as D3 ag inactive, D1 antagonist -38, ERG Ets-DNA blk inactive, D1 potentiator inactive and D1 ag inactive.
For COc1ccc(C(CCNC(C)c2ccccc2)c2ccc(F)cc2)cc1 (stereo not drawn) the results were D3 antag inconclusive, D3 ag inactive, D1 antagonist inactive, ERG Ets-DNA blk inactive, D1 potentiator inactive and D1 ag 55.5.
`O=C(C1CCCCC1)N1CCC(CO)(Cc2ccccc2Cl)CC1` gave D3 antag inactive, D3 ag inactive, D1 antagonist inactive, ERG Ets-DNA blk inactive, D1 potentiator inactive and D1 ag inactive.
Screening O=C(CNC(=O)c1ccccc1)N/N=C/c1ccccc1Cl returned D3 antag inactive, D3 ag inactive, D1 antagonist inactive, ERG Ets-DNA blk inactive, D1 potentiator 32 and D1 ag inactive.
For CN(Cc1ccon1)C(=O)CC1C(=O)NCCN1Cc1cccc(F)c1F (stereo not drawn) the results were D3 antag inactive, D3 ag inactive, D1 antagonist inactive, ERG Ets-DNA blk inactive, D1 potentiator inactive and D1 ag inactive.
